Paper PMC4336329 (PLoS ONE, 2015)
The whole screen tested about 310,000 compounds, of which about 14,000 (4.5%) showed an effect of 50% or more. The effect is printed as a negative number. The sample as a whole holds a higher share of strong results than the screen did.

Target: human ether-à-go-go-related gene (hERG) potassium channel (human, UniProt Q12809)
Assay: primary screen, population patch clamp on CHO cells stably expressing hERG; higher = less effect of the substance
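Further: peak tail current of the secondary pulse compared with the same well before compound.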

human ether-à-go-go-related gene (hERG) potassium channel, sequence (Q12809 whole entry, looked up): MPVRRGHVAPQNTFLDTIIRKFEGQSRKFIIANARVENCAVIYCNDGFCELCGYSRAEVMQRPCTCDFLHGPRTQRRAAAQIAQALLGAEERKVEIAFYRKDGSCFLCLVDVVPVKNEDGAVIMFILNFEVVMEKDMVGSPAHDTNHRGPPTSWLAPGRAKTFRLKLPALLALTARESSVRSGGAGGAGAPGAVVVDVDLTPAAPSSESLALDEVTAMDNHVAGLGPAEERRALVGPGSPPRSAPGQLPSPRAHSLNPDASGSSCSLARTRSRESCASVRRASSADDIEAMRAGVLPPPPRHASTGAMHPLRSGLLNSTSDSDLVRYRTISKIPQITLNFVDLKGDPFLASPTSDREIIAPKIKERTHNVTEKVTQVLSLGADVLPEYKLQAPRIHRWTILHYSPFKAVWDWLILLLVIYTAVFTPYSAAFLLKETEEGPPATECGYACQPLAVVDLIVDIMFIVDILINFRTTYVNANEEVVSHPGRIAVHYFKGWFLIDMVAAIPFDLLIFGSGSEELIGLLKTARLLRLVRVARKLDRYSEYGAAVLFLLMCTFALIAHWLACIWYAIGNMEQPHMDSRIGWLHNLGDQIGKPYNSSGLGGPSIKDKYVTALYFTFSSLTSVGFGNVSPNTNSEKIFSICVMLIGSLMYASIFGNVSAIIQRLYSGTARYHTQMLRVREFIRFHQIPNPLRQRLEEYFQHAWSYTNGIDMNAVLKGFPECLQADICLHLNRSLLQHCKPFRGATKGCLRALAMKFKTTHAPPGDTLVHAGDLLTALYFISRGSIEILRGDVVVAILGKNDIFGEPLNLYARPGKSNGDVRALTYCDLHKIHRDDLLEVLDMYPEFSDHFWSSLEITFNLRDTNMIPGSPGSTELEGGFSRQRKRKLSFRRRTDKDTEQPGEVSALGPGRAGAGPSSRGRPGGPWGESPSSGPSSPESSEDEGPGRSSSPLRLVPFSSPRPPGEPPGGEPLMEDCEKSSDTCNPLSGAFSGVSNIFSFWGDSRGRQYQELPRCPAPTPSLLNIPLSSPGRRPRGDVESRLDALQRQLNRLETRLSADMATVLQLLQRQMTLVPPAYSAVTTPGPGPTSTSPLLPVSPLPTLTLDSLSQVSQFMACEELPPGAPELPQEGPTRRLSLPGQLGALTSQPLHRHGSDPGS

Row | SMILES | hERG current change (%, negative = inhibition) at 10uM
1 | CN1C2CCC1CC(NC(=O)c1ccc(Cl)cc1)C2 (stereo not shown) | 7.55%
2 | CSCCNC(=O)c1ccc(OC2CCN(CCc3ccccc3)CC2)cc1 | -64.6%
3 | COc1cccc(C(=O)Nc2cc([N+](=O)[O-])ccc2N2CCN(C)CC2)c1 | -71.7%
4 | Cc1cc(C)c2cccc(N)c2n1 | 20.7%
5 | CCCc1cc(=O)[nH]c(SCC(=O)N2CCN(c3ccc(F)cc3)CC2)n1 | -15.2%
6 | O=C(CCN1CCCCC1)NCC(=O)Nc1ccc(Br)cc1C(=O)c1ccccc1 | -77.6%
7 | Cc1cc(C)n(-c2ccc(C(=O)Nc3ccc(S(=O)(=O)N(C)C)cc3)cc2)n1 | -40.8%
8 | O=C(NCc1cccnc1)/C(=C/c1ccco1)NC(=O)c1ccccc1 | -58.6%
9 | Cc1cccn2c(=O)c3cc(S(=O)(=O)c4ccccc4)c(=N)n(Cc4ccco4)c3nc12 | -0.654%
10 | O=C(CCCSc1nc2ccccc2[nH]1)Nc1nnc(C2CC2)s1 | -1.62%
11 | CN(c1ccccc1C(=O)Nc1cccc([N+](=O)[O-])c1)S(C)(=O)=O | -20%
12 | O=C(Cn1cnnn1)NCCc1ccc(Cl)cc1Cl | -19.6%
13 | COc1ccc(C2=NS(=O)(=O)N(C)C(C(=O)Nc3ccc(C)cc3)=C2)cc1 | -2.89%
14 | O=C(CCCN1C(=O)/C(=C/c2ccccc2)SC1=S)N1CCOCC1 | -30.1%
15 | CC(=O)OC1COC(N2CCc3cc([N+](=O)[O-])ccc32)C(OC(C)=O)C1OC(C)=O (stereo not shown) | 2.87%
16 | CCc1nnc(NC(=O)CSc2nnc3ncccn23)s1 | 19.2%
17 | COc1cc(/C=N/O)ccc1OCc1ccc(Cl)cc1 | 19.6%
18 | COC(=O)c1cc2c(cc1NC(=O)CSCCc1ccccn1)OCO2 | 7.82%
19 | Cc1ccccc1NC(=S)N(CCN(C)C)C(C)c1ccco1 (stereo not shown) | -12.1%
20 | Cc1cc2oc(=O)cc(CN3CCC(C)CC3)c2c(C)c1Cl | -2.84%
21 | O=C(OC1CCCCC1)c1cc2ccccc2oc1=O | -32.6%
22 | CSc1ccccc1C(=O)NCC(c1ccco1)N(C)C (stereo not shown) | 16.9%
23 | Cc1cn(C(=O)c2cccc(Br)c2)c(C)n1 | 15%
24 | CC(C)c1ccc(NC(=O)[C@@H](C)NC(=O)[C@@H]2Cc3ccccc3CN2)cc1 | -29.2%
25 | O=C(O)CCCNC(=O)/C(=C\c1ccccc1F)NC(=O)c1ccccc1 | 13.4%
26 | COC1CCN(Cc2cn(Cc3ccccc3)nc2-c2cc3ccccc3o2)CC1 | -71.9%
27 | Cc1cc(N(CN2CCCC2=O)C(=O)c2ccc(OC(C)C)cc2)no1 | -2.94%
28 | CCOC(=O)c1[nH]c2ccc(Br)cc2c1NC(=O)CCN1CCOCC1 | 2.43%

Row | SMILES | hERG current change (%, negative = inhibition) at 10uM
29 | COC(=O)C1Cc2c([nH]c3ccccc23)C(C)N1 (stereo not shown) | -9.61%
30 | Cc1ccc(NS(=O)(=O)c2cccc(C(=O)N3CCN(C(=O)c4ccco4)CC3)c2)cc1 | -36.8%
31 | COc1ccc(-n2c(Cc3ccccc3)nnc2SCc2ccc([N+](=O)[O-])cc2)cc1 | -68.4%
32 | Cc1cc(C(=O)COC(=O)CN(C)S(=O)(=O)c2ccc(Cl)cc2)c(C)n1Cc1cccs1 | -5.54%
33 | c1ccc2c(c1)c1ccccc1n1c(-c3ccc4c(c3)OCO4)nnc21 | 3.9%
34 | COc1ccc(C(=O)Cc2ccc(OC)c(OC)c2)c(OC)c1 | -0.547%
35 | Cc1cccc(-n2cc(CN3CCN(C(=O)c4ncn[nH]4)CC3)c(-c3cccc(F)c3)n2)c1 | -16.5%
36 | Cc1ccc(S(=O)(=O)N(C)c2ccc(OC(=O)CN3C(=O)NC4(CCCC4)C3=O)cc2)cc1C | 9.26%
37 | O=C(O)CC(CC(=O)Nc1ccc(-c2ccccc2)cc1)c1ccccc1 (stereo not shown) | 9.93%
38 | CSCCC(NC(=O)COc1ccccc1)C(=O)N(C)Cc1ccc(Cl)cc1Cl (stereo not shown) | -24.5%
39 | COc1ccc(NCc2ccc3c(c2)OCO3)cc1Cl | -4.31%
40 | CCOC(=O)c1cc(CC)sc1NC(=O)CN1CCN(C(=O)c2ccco2)CC1 | -67.2%
41 | CCCN1CCN(CCCNC(=O)c2ccc3nc(N4CCC(C)CC4)sc3c2)CC1 | -50.7%
42 | O=C(CN1CCN(CC(=O)Nc2ccc(OCc3ccccc3)cc2)CC1)Nc1ccc(F)cc1 | -72.5%
43 | O=C(Nc1ccc2c(c1)OCO2)c1ccc(Cl)s1 | -2.22%
44 | O=C(COC(=O)c1cccc(O)c1)NC(=O)Cc1ccccc1 | 3.25%
45 | COc1cccc(N2CCN(S(=O)(=O)c3cccc4nsnc34)CC2)c1 | -10.6%
46 | CCS(=O)(=O)N1CCCC(C(=O)NCCN2CCC(Cc3ccccc3)CC2)C1 (stereo not shown) | -59.1%
47 | Cc1cc(C)c2cc(CN(CCCN(C)C)C(=S)NCc3ccccc3)c(=O)[nH]c2c1 | -45.4%
48 | COc1ccc(CNC(=O)C(C)n2ccc3cc(S(=O)(=O)N4CCCCCC4)ccc32)cc1 (stereo not shown) | 1.82%
49 | COc1ccc(-c2cccc(NS(=O)(=O)c3ccc([N+](=O)[O-])cc3)c2)nn1 | -15.2%
50 | CCOC(=O)N1CCC(N(CCN(C)C)C(=S)Nc2cccc(SC)c2)CC1 | -11.6%
51 | CCOc1ccc(C(=O)NC(=S)Nc2ccccc2N2CCCCC2)cc1[N+](=O)[O-] | 11.7%
52 | CCOc1cccc(OCCn2cnc3ccccc3c2=O)c1 | 5.84%
53 | O=c1c2cn[nH]c2nc(SCc2cc(=O)n3cc(Br)ccc3n2)n1-c1ccc(Br)cc1 | -24.8%
54 | C#CCOCCOCCOCCNc1nc(N2CCN(C(=O)Cn3cc(CC(C)O)nn3)CC2)nc(N2CCN(C(=O)Cn3cc(CC(C)O)nn3)CC2)n1 (stereo not shown) | -7.58%
55 | COc1ccc(N(CC(=O)NCC2CCCO2)S(=O)(=O)c2ccc(C)cc2)cc1OC (stereo not shown) | -3.96%
